“And” between values parts separate entries of the source, which are not always exact repeats. Equal entries are not always repeated. Compounds without any hit were thinned out: in the full panel of roughly 83,000, 20% have a hit.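 Activity criterion: percent growth below 10, measured after cells in 96-well plates were exposed to a single compound concentration for 48 hours.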 The source made the active and inactive calls.
Each compound was assayed on MDA-MB-468 breast (assay: NCI-60 one-dose screen, 48 h (100 = growth as untreated, 0 = no growth, -100 = all killed)). Settings: 10 µM unless noted.

Structure (SMILES) | growth
COc1c(NC=O)c2c(c([N+](=O)[O-])c1OC)C(=O)OC2 | 113% (inactive) and 93.1% (inactive)
COc1cccc(/C=N/C(=S)NC2(C)C3CCC(C3)C2(C)C)c1O (centres undefined) | 57% (inactive)
CCNC(=O)Nc1ccc(-c2nc3c(c(N4CCOC[C@@H]4C)n2)CCN(C2COC2)C3)cc1 | 13.5% (inactive) and -25.6% (active)
COc1ccc2cc(C(C)C(=O)Nc3ccc(S(=O)(=O)Nc4cc(C)on4)cc3)ccc2c1 (centres undefined) | 114% (inactive)
CCOC(=O)C1=C(C)NC(=O)NC1c1ccc(OCC(=O)N/N=C/c2ccc(Cl)cc2)cc1 (centres undefined) | 96.5% (inactive)
COc1ccc(Cn2c(Br)c3c(c2-c2cc(OC)c(OC)c(OC)c2)CCc2sc(N)nc2-3)cc1 | 16.3% (inactive)
COc1ccc2c(c1)oc1c(C)c3c(c(C)c12)C(=O)N(Nc1ccccc1)C3=O | 115% (inactive)
O=C(N/N=C(\CS(=O)(=O)c1ccccc1)c1cc2cc(Br)ccc2oc1=O)c1ccccc1 | 109% (inactive)
CCCOC(=O)c1nc(N(CC2CCCCC2)C(=O)NC)sc1/N=C/c1ccccc1 | -18.8% (active)
O=C(Nc1ccccc1Cl)Oc1ccc(-c2ccccc2)cc1 | 115% (inactive)
O=C(/C=C/C=C/c1ccc2c(c1)OCO2)N/N=C\c1ccc(O)cc1O | -2.83% (active)
O=C(Nc1ccc(N2CCNCC2)cc1)c1[nH]ncc1Nc1ncnc2sc3c(c12)CCC3 | -83.5% (active)
CCOP(=O)(OCC)/C(C#N)=C/c1c(C)[nH]c2ccccc12 | 99.7% (inactive)
CCN(CC)c1ccc2c(c1)OS(=O)(=O)N=C2 | 111% (inactive)
